This is an account of results in article PMC5540273 (PLoS ONE, 2017).

SMILES strings stand for the structures.
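Note: KINOMEscan kinase panel screen.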

One assay has as its system MKNK1. Particulars: concentration: 1 μM,replicates: in singlicate; n = 1.
`CC(C(=O)NC1CCN(c2ccnc(Nc3ccc(F)cc3)n2)C1)c1ccc(Cl)cc1` (stereo not shown) [GSK1379713]: the “%Inh” value is on record as 5%.

For `C[C@@H]1CCN(C(=O)N2CCCC2)C[C@@H]1N(C)c1ncnc2[nH]ccc12`, the “%Inh” value is listed as 0%. Still for that read-out and setting: next, `NC(=O)c1ccc(-c2cc3ncnc(SCC(=O)O)c3s2)cc1`: 6%.

The test system of another assay is MKNK2. The note with it: concentration: 1 μM,replicates: in singlicate; n = 1.
On to `C[C@@H](Oc1cc(-n2cnc3cc(-c4ccncc4)ccc32)sc1C(N)=O)c1ccccc1Cl` [GSK479719], for which the “%Inh” value is on record as 28%.

Consider `COc1cc2c(Nc3ccc(NC(=O)c4ccccc4)cc3)ncnc2cc1OCCCN1CCOCC1` [GSK301329], for which the “%Inh” value was found to be 18%. As to `Cc1cccc(-c2nc(Nc3ccncc3)c3sccc3n2)n1` [GW869641], the “%Inh” value came to 0%. For `Cl.Cl.NC[C@H](CC1CCCCC1)NC(=O)c1ccc(-c2ccnc3[nH]ccc23)s1` [GSK1581428], the “%Inh” value amounted to 97.6%. For the molecule `Cc1ccc(Nc2ccnc(Nc3ccc4c(c3)CS(=O)(=O)C4)n2)cc1O.Cl` [GW579362], the “%Inh” value came to 94.5%.

On to `CCOC(=O)N1CCC(n2cnc(-c3ccc(F)cc3)c2-c2ccnc(N)n2)CC1` [SB-219952], for which the “%Inh” value is recorded as 49%. `CS(=O)(=O)c1cccc(CNc2nc(Nc3ccc4c(c3)[C@@H]3C[C@@H]4CNC3=O)ncc2C(F)(F)F)c1`: the “%Inh” value is reported as 97.6%.

Take `O=C(Nc1ccc(Oc2ccc3nc(NC(=O)C4CC4)cn3n2)c(F)c1)c1cccn(-c2ccccc2)c1=O`: the “%Inh” value stood at 92.5%. On the same count and under the same terms, next, `Cc1ccc(C(=O)Nc2ccc(Oc3ccc4nc(NC(=O)C5CC5)cn4c3)c(F)c2)c(=O)n1-c1ccccc1`: 94.2%. For `CCN1CCN(CCCC(=O)Nc2n[nH]c3nc(-c4ccc(O)cc4)c(Br)cc23)CC1` [SB-731579], the “%Inh” value is reported as 46%.

On to `COC(=O)c1cccc(NC(=O)NC2CCN(c3ccnc(Nc4cc(OC)c(OC)c(OC)c4)n3)C2)c1` (stereo not shown) [GSK1379767], for which the “%Inh” value is given as 32%. Same read-out and setting: the value for `Cn1cc(-c2cccc3c(N)c(C(N)=O)nnc23)cn1` was 29%; that for `Cn1ccc2ncnc(Oc3ccc(NC(=O)Nc4cccc(C(F)(F)F)c4)c(F)c3)c21` was 89%.

In the case of `COc1cc(Nc2nccc(N3CCC(NC(=O)c4cccc(C#N)c4)C3)n2)cc(OC)c1OC` (stereo not shown) [GSK1379751], the “%Inh” value worked out at 67%.

Consider `c1ccc(Oc2ccc(Nc3ccnc4ccc(-c5ccccn5)cc34)cc2)cc1` [GW407034], for which the “%Inh” value was determined as 17%.

As to `C[C@@H](Oc1cc(-n2cnc3cc(-c4cnn(C)c4)ccc32)sc1C(N)=O)c1ccccc1Cl` [GSK580432], the “%Inh” value was 20%. Regarding `FC(F)(F)c1cc(Br)cc(Nc2nccc(-c3cnn4ncccc34)n2)c1` [GW810578], the “%Inh” value is 0%. In the case of `COc1cccc(CNC(=O)NC2CCN(c3ccnc(Nc4cc(OC)c(OC)c(OC)c4)n3)C2)c1` (stereo not shown) [GSK1379765], the “%Inh” value was 39%.

Regarding `Cc1n[nH]c2cc(Nc3ccnc(Nc4cccc(CN5CCOCC5)c4)n3)ccc12` [GW682569], the “%Inh” value is on record as 67%. In the case of `O=C(NCC1CC1)c1ccc(-c2cc(C(=O)NC3CC3)ccc2F)cc1` [GW810445], the “%Inh” value is 0%.

With `Cc1nnc(-c2ccc3occ(-c4ccc(S(C)=O)cc4)c3n2)o1` (stereo not shown), the “%Inh” value was determined as 0%.

In the case of `COC(=O)c1cccc(NC(=O)NC2CCN(c3ccnc(NCc4ccc(F)cc4)n3)CC2)c1` [GSK1379860], the “%Inh” value amounted to 9%. As to `Cc1cccc2c(-c3ccncc3)c(-c3ccc(F)cc3)nn12.Cl` [GW461487], the “%Inh” value turned out to be 0%. As for `O=C(Nc1n[nH]c2cc(-c3ccco3)ccc12)C1CC1` [SB-737447], the “%Inh” value turned out to be 39%. With `CN(c1ccccc1CNc1nc(Nc2ccc3c(c2)CC(=O)N3)ncc1C(F)(F)F)S(C)(=O)=O`, the “%Inh” value amounted to 0%. As to `CC(=O)Nc1nc2cnc(Nc3cc(NC(=O)c4cccc(CC(C)(C)C#N)c4)ccc3C)nc2s1`, the “%Inh” value stood at 41%.

On to `COc1ccc(Nc2nccc(N3CCC(NC(=O)c4cccc(C#N)c4)C3)n2)cc1` (stereo not shown) [GSK1379730], for which the “%Inh” value is given as 5%. As for `CS(=O)c1ccc(-c2coc3ccc(-c4n[nH]c(=O)o4)cc23)cc1` (stereo not shown), the “%Inh” value is given as 11%. Turning to `CS(=O)(=O)Nc1ccc(-c2ccnc3[nH]ccc23)cc1` [GSK993273], the “%Inh” value worked out at 95.9%. Still for that read-out and setting: next, `Cn1ccc2ncnc(Oc3ccc(NC(=O)Nc4cnn(C(C)(C)C)c4)c(Cl)c3)c21`: 78%; `Cl.c1ccc(Oc2ccc(Nc3ccnc4cc(-c5ccc(CN6CCNCC6)o5)ccc34)cc2)nc1` [GW567142]: 42%; `CSc1nccc(-c2c(-c3ccc(F)cc3)ncn2CCCN2CCOCC2)n1.Cl` [SB-217146]: 0%. Still for that read-out and setting: the value for `C[C@@H](Oc1cc(-n2cnc3ccc(-c4ccncc4)cc32)sc1C(N)=O)c1ccccc1Cl` [GSK483724] was 7%; that for `Nc1nccc(-c2ccc3c(N)n[nH]c3c2)n1` [GSK1034945] was 86%; that for `CC(C(=O)NC1CCN(c2ccnc(Nc3ccc(F)cc3)n2)C1)c1ccc(Cl)cc1` (stereo not shown) [GSK1379713] was 0%. Regarding `C[C@@H]1CCN(C(=O)N2CCCC2)C[C@@H]1N(C)c1ncnc2[nH]ccc12`, the “%Inh” value turned out to be 58%. On the same count and under the same terms, the value for `NC(=O)c1ccc(-c2cc3ncnc(SCC(=O)O)c3s2)cc1` was 28%.
